# Reference: the supplement of paper PMC12582362
# Where a name gives a salt, the structure may show the parent alone. The campaign covered roughly 1,500 compounds. About 30 (2%) showed activity. The list comes from a sample in which actives are over-represented; it also holds similar structures and randomly drawn compounds. Unmarked numbers belong to inactive results.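 How the source made its calls: active = robust z-score below -2; a few such results were not called.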
# System: optoTopBP1 Flp-In 293 T-REx (HEK293) cells
# Assay: light-induced TopBP1 condensate (nuclear foci) count, plate-normalised robust z-score vs non-control wells; higher = more TopBP1 condensates (negative = condensation inhibitor), active = hit call of the paper
# Settings: 10 µM; incubation time 2 h
row,SMILES,light-induced TopBP1 condensate (z-score)
1,CC(=O)O[C@H]1CC[C@@]2(C)C(=CC[C@@H]3[C@@H]2CC[C@]2(C)C(=O)CC[C@@H]32)C1 [Dehydroisoandosterone 3-acetate],-0.674
2,COc1ccc(CCN)cc1OC [Homoveratrylamine],-1.31
3,C[C@]12CC[C@H](O)C[C@H]1CC[C@@H]1[C@@H]2C[C@@H](O)[C@]2(C)[C@@H](C3=CC(=O)OC3)CC[C@]12O [Digoxigenin],-2.51 (active)
4,C[N+]1(C)[C@@H]2CC[C@H]1C[C@@H](OC(=O)C(CO)c1ccccc1)C2 (stereo not given in full) [Methylatropine nitrate],-0.568
5,CN1C(=O)COc2c(C(=O)NC3CN4CCC3CC4)cc(Cl)cc21 (stereo not given) [Azasetron hydrochloride],0.519
6,CO[C@]12C[C@@H](COC(=O)c3cncc(Br)c3)CN(C)[C@@H]1Cc1cn(C)c3cccc2c13 [Nicergoline],-0.703
7,CC(CCc1ccccc1)NC(C)C(O)c1ccc(O)cc1 (stereo not given) [Nylidrin],0.555
8,CC(=O)NC1CCSC1=O (racemic) [N-Acetyl-DL-homocysteine Thiolactone],-0.247
9,C[CH2][Hg][S]c1ccccc1C(=O)[O-].[Na+] [Thimerosal],-8.21 (active)
10,C[C@]12CCC(=O)C=C1C=C[C@@H]1[C@@H]2CC[C@@]2(C)[C@H]1CC[C@@]2(O)CCC(=O)O [Canrenoic acid potassium salt],1.33
11,C[C@]12CC[C@H](O)C[C@@H]1CC[C@@H]1[C@@H]2CC[C@]2(C)C(=O)CC[C@@H]12 [Epiandrosterone],-0.588
12,C#C[C@]1(O)CC[C@H]2[C@@H]3CCC4=CC(=O)CCC4=C3C=C[C@@]21CC [Gestrinone],0.545
13,O=C([O-])c1ccccc1-c1c2cc(Br)c(=O)cc-2oc2[c]([Hg+])c([O-])c(Br)cc12.[Na+].[Na+].[OH-] [Merbromin],-0.221
14,COc1cc([C@@H]2c3cc4c(cc3[C@H](O)[C@H]3COC(=O)[C@H]23)OCO4)cc(OC)c1OC [Podophyllotoxin],-2.43 (active)
15,C[C@]12CC[C@H]3[C@@H](CCC4=CC(=O)CC[C@@H]43)[C@@H]1CC[C@@H]2O [Nandrolone],2.28
16,C[C@]12CC[C@@H](O)C[C@H]1CC[C@@H]1[C@@H]2CC[C@]2(C)C(=O)CC[C@@H]12 [3-alpha-Hydroxy-5-beta-androstan-17-one],-0.529
17,C[C@]12CC[C@@H](O)C[C@@H]1CC[C@@H]1[C@@H]2CC[C@]2(C)C(=O)CC[C@@H]12 [Androsterone],0.981
18,COc1cc2c(c(OC)c1OC)-c1ccc(OC)c(=O)cc1[C@@H](NC(C)=O)CC2 [Colchicine],-1.18
19,C[C@]12CC[C@H](O)C[C@H]1CC[C@@H]1[C@@H]2CC[C@]2(C)[C@@H](C3=CC(=O)OC3)CC[C@]12O [Digitoxigenin],-2.06 (active)
20,CC(=O)O[C@H]1C[C@H](O[C@H]2[C@@H](O)C[C@H](O[C@H]3[C@@H](O)C[C@H](O[C@H]4CC[C@@]5(C)[C@H](CC[C@@H]6[C@@H]5C[C@@H](O)[C@]5(C)[C@@H](C7=CC(=O)OC7)CC[C@]65O)C4)O[C@@H]3C)O[C@@H]2C)O[C@H](C)[C@H]1O[C@@H]1O[C@H](CO)[C@@H](O)[C@H](O)[C@H]1O [Lanatoside C],-1.56
